Reference: PubChem BioAssay (NCATS)
Inconclusive results are not listed. The source made the active and inactive calls. Calls come from the whole dose curve; as a rule, active = well fitted inhibition curve with a large enough effect; inconclusive = small, poorly fitted or top-dose-only effect; inactive = flat fitted curve, though single readings scatter.

What was measured:
Assay in all cases: qHTS profiling for inhibitors of Plasmodium falciparum proliferation (AID 504749); note: nearly all actives have a fitted effect of over 60% in size
Conditions in all cases: P. falciparum in erythrocytes, SYBR Green DNA, 72 h
[1] = system: CP191
Summary of the method: (§1)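 P. falciparum-infected erythrocytes (0.3% parasitemia, 2.5% hematocrit) incubated with compound 72 h at 37 C, 5% CO2. Parasite DNA detected by SYBR Green after lysis, overnight at room temperature; normalised to 0.29 uM artemisinin and DMSO.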

[2] = system: CP192
Summary of the method: as §1

[3] = system: CP194
Summary of the method: as §1

[4] = system: CP201
Summary of the method: as §1

[5] = system: CP203
Summary of the method: as §1

[6] = system: CP211
Summary of the method: as §1

[7] = system: CP215
Summary of the method: as §1

[8] = system: CP217
Summary of the method: as §1

[9] = system: CP237
Summary of the method: as §1

[10] = system: CP238
Summary of the method: as §1

[11] = system: CP247
Summary of the method: as §1

[12] = system: CP250
Summary of the method: as §1

[13] = system: CP252
Summary of the method: as §1

[14] = system: CP256
Summary of the method: as §1

[15] = system: CP260
Summary of the method: as §1

[16] = system: CP262
Summary of the method: as §1

[17] = system: CP265
Summary of the method: as §1

[18] = system: CP266
Summary of the method: as §1

[19] = system: CP268
Summary of the method: as §1

[20] = system: CP269
Summary of the method: as §1

Measured: Potency
Potency is the fitted concentration of half-maximal effect.

CC[C@]1(O)CC2CN(CCc3c([nH]c4ccccc34)[C@@](C(=O)OC)(c3cc4c(cc3OC)N(C)[C@H]3[C@@](O)(C(=O)OC)[C@H](OC(C)=O)[C@]5(CC)C=CCN6CC[C@]43[C@@H]65)C2)C1 (stereo partly drawn)
active: [1] 2820 nM | [2] 4260 nM | [3] 3010 nM | [4] 4780 nM | [5] 4260 nM | [6] 1510 nM | [7] 2130 nM | [8] 3980 nM | [9] 158 nM | [10] 3160 nM | [11] 355 nM | [12] 3550 nM | [13] 3550 nM | [14] 2510 nM | [15] 158 nM | [16] 1070 nM | [17] 3980 nM | [18] 3790 nM | [19] 6750 nM | [20] 1900 nM

CC(=O)O[C@H]1C(=O)[C@@]2(C)[C@H]([C@H](OC(=O)c3ccccc3)[C@]3(O)C[C@H](OC(=O)[C@H](O)[C@@H](NC(=O)c4ccccc4)c4ccccc4)C(C)=C1C3(C)C)[C@]1(OC(C)=O)CO[C@@H]1C[C@@H]2O
active: [1] 178 nM | [2] 675 nM | [3] 675 nM | [4] 953 nM | [5] 849 nM | [6] 478 nM | [7] 1350 nM | [8] 562 nM | [9] 708 nM | [10] 251 nM | [11] 355 nM | [12] 708 nM | [13] 178 nM | [14] 282 nM | [15] 355 nM | [16] 953 nM | [17] 891 nM | [20] 536 nM
